In the library only some 10% were active in any assay of this set; here they are far more common.
G9a inh: qHTS Assay for Inhibitors of Histone Lysine Methyltransferase G9a | Potency, µM (doses to about 102 µM), hits mostly inhibitors | Histone-lysine N-methyltransferase EHMT2 (Homo sapiens), Q96KQ7 | G9a H3K9 monomethylation, AlphaScreen, 2 h | hit rate 8.8% among 350,000; also: nearly all actives have a fitted effect of over 75% in size
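Compounds were preincubated with 20 nM G9a for 15 min, after which biotinylated H3K9 peptide (500 nM) and SAM (20 uM) started a 2 h room-temperature reaction. Monomethylated product was quantified by antibody-based AlphaScreen chemiluminescence.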
JMJD2A Tudor: qHTS Assay for Inhibitors of JMJD2A-Tudor Domain; Lysine-specific demethylase 4A (Homo sapiens), O75164; AlphaScreen JMJD2A-Tudor / H3K4me3 peptide binding; Potency, µM (doses to about 114 µM), hits mostly inhibitors; hit rate 4.4% among 390,000; AID 504339, 2011; also: nearly all actives have a fitted effect of over 50% in size
GLS inh: qHTS for Inhibitors of Glutaminase (GLS) | AID 624170, 2012 | hit rate 0.21% among 410,000 | GLS enzymatic activity, qHTS titration | Glutaminase kidney isoform, mitochondrial (Homo sapiens), O94925 | Potency, µM (series often up to 45.5 µM), most hits filed as inhibitors
Target sequence (O94925 whole entry, looked up, canonical isoform): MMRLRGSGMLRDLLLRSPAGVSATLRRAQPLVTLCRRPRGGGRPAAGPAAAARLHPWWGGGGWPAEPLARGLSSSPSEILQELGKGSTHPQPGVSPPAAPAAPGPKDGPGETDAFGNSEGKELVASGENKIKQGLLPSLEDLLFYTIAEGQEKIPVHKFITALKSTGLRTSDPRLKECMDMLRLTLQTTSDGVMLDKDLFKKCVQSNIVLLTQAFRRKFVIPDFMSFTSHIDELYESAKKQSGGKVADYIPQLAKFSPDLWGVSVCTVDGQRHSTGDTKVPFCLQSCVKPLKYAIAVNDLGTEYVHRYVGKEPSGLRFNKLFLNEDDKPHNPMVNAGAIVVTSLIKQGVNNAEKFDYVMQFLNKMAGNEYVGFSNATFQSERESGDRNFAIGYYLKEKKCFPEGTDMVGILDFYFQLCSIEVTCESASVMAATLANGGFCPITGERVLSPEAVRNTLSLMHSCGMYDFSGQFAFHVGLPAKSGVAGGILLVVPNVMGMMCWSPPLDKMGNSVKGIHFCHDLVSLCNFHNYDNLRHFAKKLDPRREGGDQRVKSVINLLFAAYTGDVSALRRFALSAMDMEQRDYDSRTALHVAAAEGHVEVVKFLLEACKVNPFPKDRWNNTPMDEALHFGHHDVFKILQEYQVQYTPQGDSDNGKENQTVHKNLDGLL
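Glutamate formation by hKGA was monitored fluorometrically using coupled glutamate oxidase, HRP and Amplex Red. Substrate was added as 1 mM L-glutamine solution; incubation was 30 min at RT after an initial read.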
BAZ2B block: qHTS Assay for Inhibitors of BAZ2B | Bromodomain adjacent to zinc finger domain protein 2B (Homo sapiens), Q9UIF8 | AlphaScreen BAZ2B-H3K14Ac peptide displacement | Potency, µM (top dose mostly 114 µM), usual class: inhibitors | hit rate 4.4% among 360,000 | AID 504333, 2011; also: nearly all actives have a fitted effect of over 60% in size
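Inhibition is scored as reduced AlphaScreen emission. The BAZ2B/b-H3(5-23)K14Ac complex (50 nM each) in PBS pH 7.4, 0.01% Tween-20 meets compound (up to 110 uM) for 30 min at RT before bead addition.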
HP1b binding inh: HTS for Inhibitors of HP1-beta Chromodomain Interactions with Methylated Histone Tails | Potency, µM (top dose mostly 114 µM), most hits filed as inhibitors | AlphaScreen HP1-beta / biotin-H3K9me3 peptide binding | Chromobox protein homolog 1 (Homo sapiens), P83916 | hit rate 0.56% among 390,000 | AID 540317, 2011; also: nearly all actives have a fitted effect of over 70% in size
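HP1-beta protein (50 nM final) preincubated 30 min at room temperature with biotinylated H3(1-18)K9me3 peptide (50 nM) in PBS pH 7.4, 0.01% Tween-20, then compound added for 30 min. AlphaScreen streptavidin donor/nickel chelate acceptor beads (10 ug/mL final), 30 min dark, luminescence read.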
Numbers stand for hits; n = inactive; u = inconclusive; x = no result given; [ ] = remark or other dose. Calls follow the shape of the dose curve; as a rule, active = well fitted curve in the direction sought with a large enough effect; inconclusive = small, poorly fitted or top-dose-only effect, or another doubt; inactive = no such curve, though single readings can be large; an effect the other way counts as inactive or inconclusive.

SMILES	G9a inh	JMJD2A Tudor	GLS inh	BAZ2B block	HP1b binding inh
CCc1ccc(NC(=O)CSc2ccc(-c3ccco3)nn2)cc1	u	u	u	n	n
N#CCc1ccc(NC(=O)/C=C/c2ccc([N+](=O)[O-])o2)cc1	70.8µM	u	n	u	n
COc1cc(NC(=O)CNC(=O)Cn2cnc3sc(C)c(C)c3c2=O)cc(OC)c1OC	x	x	n	x	x
Cc1ccc2nc(CSc3nnc(-c4ccco4)o3)cc(=O)n2c1	u	n	n	56µM	n
CCOc1ccc(C2C(C#N)=C(N)SC(N)=C2C#N)cc1OCC	u	u	n	u	n
CCOc1ccc(-n2c(C)cc(/C=C3/C(=N)N4C(=NC3=O)SN=C4S(C)(=O)=O)c2C)cc1	28µM	u	n	56µM	n
CCOc1ccc(C2C(C(=O)c3ccco3)=C(O)C(=O)N2CCCn2ccnc2)cc1OCC (stereo not given)	u	n	n	u	n
CCn1c(-c2nn(C)cc2Cl)n[nH]c1=S	10µM	6.31µM	n	n	n
CCCC(C)NC(=O)c1cc(C(=O)OC)cc([N+](=O)[O-])c1 (stereo not given)	n	n	n	n	n
CC(=O)Nc1ccc(NC(=S)NC(=O)C2CCCC2)cc1	n	n	n	n	n
O=C(c1cc2ccccc2oc1=O)N(Cc1cccs1)Cc1cccs1	n	28µM	n	n	n
CCN1CCN(Cc2ccc(NC(=O)c3ccc(C)c(NC(=O)C(=O)c4c[nH]c5ccccc45)c3)cc2C(F)(F)F)CC1	50.1µM	39.8µM	n	12.6µM	u
CCOC(=O)CSc1ccc2nnc(-c3ccccc3)n2n1	n	n	n	n	n
CCCc1nnc(SCC(=O)Nc2ccc(OC)cc2)o1	n	n	n	n	n
O=C(NCC(O)COc1ccc([N+](=O)[O-])cc1)c1ccccc1 (stereo not given)	n	n	n	n	n
CCN(CC)c1ccc(N=Nc2nn(C)c(C)c2[N+](=O)[O-])cc1	u	u	n	10µM	14µM
COc1ccccc1CC(=O)N1CCN(c2ccc(F)cc2)CC1	x	n	n	x	n
O=C(CSCc1ccc(F)cc1)N1CCN(c2ccc(Cl)cc2)CC1	n	n	n	n	n
OC(CCN1CCCCC1)c1ccc(-c2ccccc2)cc1 (stereo not given)	n	n	u	n	n
O=C(Nc1ccccc1Cl)Nc1ccccc1Cl	x	n	n	n	n
CCCCC(=O)NC(c1ccc(N(C)C)cc1)c1ccc2cccnc2c1O (stereo not given)	40µM	18µM	n	20µM	u
CCOc1ccc(NCC(=O)Nc2ccc(Cl)cc2C)cc1	8.9µM	u	n	u	n
Cc1ccc(S(=O)(=O)Nc2ccc(NC(=O)/C=C/C(=O)O)cc2)cc1	u	n	n	n	n
Cc1ccc(S(=O)(=O)N2CCN(C(=O)N(C)C)CC2)cc1C	n[12.7 µM]	n	n	n	n
C#CCOCCOCCOCCNc1nc(N2CCN(C(=O)C([C@@H](C)CC)n3cc(C(N)COC(=O)C(F)(F)F)nn3)CC2)nc(N2CCN(C(=O)[C@H](Cc3cc4ccccc4[nH]3)n3cc(C(N)CO)nn3)CC2)n1 (stereo not given in full)	x	50.1µM	n	x	n
SMILES	G9a inh	JMJD2A Tudor	GLS inh	BAZ2B block	HP1b binding inh
COCCn1ccc2c(OCC(=O)Nc3cccc(NC(C)=O)c3)cccc2c1=O	n	n	n	n	n
COCCNC(=O)Cn1cc(C(=S)N2CCOCC2)c2ccccc21	35µM	n	n	n	n
COc1ccc(NC(=O)CN2CCN(C3c4ccccc4-c4ccccc43)CC2)c(OC)c1	44.7µM	u	n	u	n
S=c1nc(-c2ccccc2)n(Cc2ccco2)c2c1CCCC2	u	x	x	n	x
O=C(CSc1nnc(-c2ccncc2)n1Cc1ccco1)Nc1nc(-c2ccccc2)cs1	28µM	n	n	n	n
CCN(CC)c1ccc(NC(=O)c2ccc(S(=O)(=O)N3CCOCC3)cc2)cc1	x	44.7µM	n	x	u
O=C(NCCO)/C(=C\c1ccco1)NC(=O)c1ccco1	32µM	n	n	n	n
NS(=O)(=O)c1ccc(NC(=S)N2CCN(c3cccc(Cl)c3)CC2)cc1	8.9µM	n	n	n	n
Cn1cccc1/C=C1\SC(=S)N(NC(=O)c2ccccc2O)C1=O	5µM	u	n	32µM	u
O=S(=O)(c1ccccc1)N1CCN(Cc2ccccc2)CC1	n	n	n	n	n
CCCc1nc(NCc2ccccc2)c(C#N)c2c1CCCC2	n	n	n	n	n
CCOC(=O)C1(Cc2ccccc2C(F)(F)F)CCN(C(C)CCn2cccn2)CC1 (stereo not given)	x	n	n	45µM	n
Cc1ccc(C(=O)OCC(=O)NCc2cccs2)s1	n	n	n	n	n
Cc1c(NC(=O)Nc2c(Cl)cccc2Cl)c(=O)n(-c2ccccc2)n1C	n	n	n	n	n
CNC(=O)C(=O)NCC1CCCN1S(=O)(=O)c1cccs1 (stereo not given)	n	n	n	n	n
CCN1CCN(Cc2ccc(NC(=O)c3cc(NC(=O)c4cc(C)on4)cc(OC)c3)cc2C(F)(F)F)CC1	44.7µM	u	n	u	n
CC1CC(C)CN(CCCSc2ccccc2)C1 (stereo not given)	u	28µM	n	u	u
N#Cc1c(NCCN)nc(NCc2ccccc2)c2c1CCN(Cc1ccccc1)C2	44.7µM	u	n	u	n
CCCC(=O)c1cc(-c2nc3ccccc3n2C)n(C)c1	u	n	n	n	n
COc1cc(C(=O)Oc2c(CN3CCOCC3)cc(Cl)c3cccnc23)cc(OC)c1OC	n	56µM	n	20µM	n
Cc1cccc(NC(=O)CSCC(=O)Nc2cc(Cl)ccc2N2CCN(C)CC2)c1	79µM	n	n	n	n
COC(=O)c1ccc(C)c(NS(=O)(=O)c2ccc(OC)cc2)c1	n	n	n	n	n
CCOC(=O)c1[nH]cnc1C(=O)Nc1ccc(F)cc1	44.7µM	n	n	u	n
Cc1cccnc1Nc1nc(-c2ccccn2)cs1	n[12.7 µM]	45µM	n	14µM	n
CC1CCc2c(c3ccccc3n2C(=O)CCl)C1 (stereo not given)	n[0.501 µM]	u	n	79µM	n
SMILES	G9a inh	JMJD2A Tudor	GLS inh	BAZ2B block	HP1b binding inh
O=C(Nc1ccc2oc(-c3ccccc3)nc2c1)c1ccc2c(c1)OCCO2	u	n	n	n	n
Cn1c(=N)n(CC(=O)C(C)(C)C)c2ccccc21	n[12.7 µM]	n	n	u	n
CC1CCCN(CCCOc2ccccc2-c2ccccc2)C1 (stereo not given)	11µM	1.1µM	n	40µM	u
CC(=O)c1cc(CN2CCC(N3CCC(C(=O)NC(C)C)CC3)CC2)cs1	n	n	n	n	n
Fc1ccc(Nc2nc(SCc3ccc(Cl)cc3)nc3ccccc23)cc1	n	n	n	n	n
N=c1c2c(ncn1-c1ccccc1)Oc1ccc3ccccc3c1C2c1ccc2c(c1)CCO2 (stereo not given)	x	35.5µM	x	x	x
Cc1cccc(NC(=O)Cn2cc(C(=O)C3CC3)c3ccccc32)c1C	n	n	n	n	n
